Only some compounds are listed: those with a hit (about 8.3% of all), similar ones and a draw of the others.
FMDV inh – antivirals against foot and mouth disease virus; FMDV antiviral cell-based qHTS; Potency, µM (highest dose often 57.9 µM), for inactives: at the highest dose activity change, negative = inhibition, most hits filed as inhibitors; actives 1.2% (n = 410,000); AID 1159524; calls by dose curve; tested in HEK293T cells; also: read-out not given here; potency is read from the fitted curve at half-maximal effect; nearly all actives have a fitted effect of over 45% in size
Lassa entry inh – Lassa virus entry inhibition; Lassa virus pseudotype entry inhibition, cell reporter; actives 1.2% (n = 300,000); AID 540256; Potency, µM (doses to about 37.9 µM), for the others: top-dose activity change, negative = inhibition, usual class: inhibitors; calls by dose curve; tested in HEK293 cells; also: potency is read from the fitted curve at half-maximal effect; nearly all actives have a fitted effect of over 50% in size
MARV entry inh – inhibitors of Marburg virus binding or cell entry; Marburg virus pseudotyped entry inhibition, cell reporter; actives 1.8% (n = 300,000); Potency, µM (series often up to 37.8 µM), for inactives: at the highest dose activity change, negative = inhibition, actives largely listed as inhibitors; calls by dose curve; tested in HEK293 cells; also: potency is read from the fitted curve at half-maximal effect
HCMV inh – blocks human cytomegalovirus replication; AID 1259415; actives 4.5% (n = 410,000); HFF cells, HCMV-luciferase reporter, 72 h; active compounds read low; activity change, negative = inhibition, % at 57.5 µM; in the data active = activity change below about -60%; inconclusive = no clear call, values can overlap the other calls; inactive = above about -39%
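Compounds were evaluated in HFFs infected with an HCMV luciferase reporter virus (MOI 1 PFU/cell). Luciferase in lysates collected 72 h post infection served as the replication measure.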
HCV inh – HCV inhibition; actives 3.4% (n = 340,000); Huh7.5.1 HCVcc-Cre infection, luciferase reporter, 44 h; AID 651820; Potency, µM (series often up to 41.8 µM), inactives show at the highest dose activity change, negative = inhibition, usual class: inhibitors; also: potency is read from the fitted curve at half-maximal effect
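Seed cells (1,000/well) for 4 h; treat with compound and infect with HCVcc-Cre, moi about 0.5. Incubate 44 h, then detect luciferase activity.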
Giardia FBPA inh – blocks Giardia fructose-bisphosphate aldolase activity | purified Giardia FBPA | Potency, µM (series often up to 59.6 µM), for inactives: at the highest dose activity, negative = inhibition, usual class: inhibitors | actives 0.71% (n = 290,000) | A8B2U2; also: potency is read from the fitted curve at half-maximal effect; nearly all actives have a fitted effect of over 55% in size
Target sequence (A8B2U2 whole entry, looked up): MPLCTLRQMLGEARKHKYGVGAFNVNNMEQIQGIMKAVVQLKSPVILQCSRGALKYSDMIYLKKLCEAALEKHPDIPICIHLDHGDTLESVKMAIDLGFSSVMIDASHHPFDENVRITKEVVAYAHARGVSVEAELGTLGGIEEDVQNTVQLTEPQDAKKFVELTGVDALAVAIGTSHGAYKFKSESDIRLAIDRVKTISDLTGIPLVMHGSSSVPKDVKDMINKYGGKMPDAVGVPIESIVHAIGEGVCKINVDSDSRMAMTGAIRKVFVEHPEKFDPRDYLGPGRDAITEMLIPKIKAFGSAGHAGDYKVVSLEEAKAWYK
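Giardia FBPA (40 nM reagent) was preincubated 10 min at RT with compound (up to 57.5 uM final), then substrate plus GAPDH/TPI/NAD/arsenate coupling system with diaphorase/resazurin was added; resorufin fluorescence (525/598 nm) was read after 20 min.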
The depositor's hits bear a star; ? = inconclusive; / = no result given; [ ] = remark or other dose. Unless noted, calls follow the shape of the dose curve; as a rule, active = well fitted curve in the direction sought with a large enough effect; inconclusive = small, poorly fitted or top-dose-only effect, or another doubt; inactive = no such curve, though single readings can be large; an effect the other way counts as inactive or inconclusive. % is scaled to controls: 0 for no effect and ±100 for the full control effect.

SMILES | FMDV inh | Lassa entry inh | MARV entry inh | HCMV inh | HCV inh | Giardia FBPA inh
Cc1ccc(-n2nc3c(=O)n(CCCC(=O)NCc4cccc(Cl)c4)nc(C)c3c2C)cc1 | ? | / | / | 28 | 22µM* | 21%
CC(C)(C)n1cc(C(=O)c2ccc3ccccc3c2O)cn1 | 16µM* | 13µM* | 4µM* | ? | -28% | -12%
COc1ccc(NC(=O)CCS(=O)(=O)c2nc(-c3ccc4c(c3)OCO4)cc(C(F)(F)F)n2)cc1 | -6% | -32%[46.1 µM] | -17%[46.1 µM] | -76* | / | /
CCOc1ccc(-c2nc(SCC(=O)c3ccccc3)n[nH]2)cc1 | 4% | ? | -3%[46.1 µM] | 0 | / | /
O=C(Nc1cccc(S(=O)(=O)N2CCCCCC2)c1)c1cncc(Br)c1 | ? | ? | ? | -22 | 11µM* | /
C/C=C/[C@@H]1[C@@H](S(=O)(=O)c2ccccc2)CC(=O)N1Cc1ccccc1 | / | / | / | -7 | / | /
CC(=O)c1cccc(Nc2ncnc3c2cnn3-c2cccc(Cl)c2)c1 | -14% | 22%[46.1 µM] | / | 18 | / | /
C=CCSC1=N/C(=C\c2sccc2C)C(=O)S1 | 4% | -3% | 10% | -6 | -16% | -9%
COCc1[nH]nc2c1[C@@H](c1ccc(OC)cc1)C(C#N)=C(N)O2 | / | / | 5% | / | / | /
O=C(O)c1ccc(Nc2nc3ccccc3nc2NS(=O)(=O)c2ccc(F)cc2)cc1 | 16% | / | / | 21 | 16% | 0%
CCCC(C(=O)NC1CCCC1)N(Cc1ccccc1Cl)C(=O)c1snc(C(N)=O)c1N (centres undefined) | 17% | 2%[46.1 µM] | 10µM* | ? | -23% | 1%
CN(C)CCCN(C(=O)c1cc(-c2cccs2)nc2ccccc12)c1nc2c(F)cccc2s1 | -17% | ? | 11µM* | -8 | 12% | /
O=c1cc(Cc2ccccc2)[nH]c(=S)[nH]1 | -9% | 4% | ? | -27 | 5% | ?
Cc1c(Cl)cccc1NC(=O)CCS(=O)(=O)c1cccc2nsnc12 | 2% | -18%[46.1 µM] | 8%[46.1 µM] | -12 | / | /
CN(C(=O)CSc1nc2ccccc2o1)C1CCS(=O)(=O)C1 (centres undefined) | 45% | -7% | 24% | 4 | -9% | /
C[C@@H]1CC[C@]2(C(=O)O)CC[C@]3(C)C(=CCC4[C@@]5(C)C[C@@H](O)[C@H](O)[C@@](C)(CO)C5[C@H](O)C[C@]43C)C2[C@H]1C (some centres undefined) | / | / | / | / | / | 5%
COC(=O)C1=C(c2ccc(OCc3ccccc3)cc2)C[C@@H]2CC[C@H]1N2C(=O)NCc1ccc(OC)c(OC)c1 | ? | / | / | -61* | 10µM* | /
Cc1cc(C)n(-c2ccc(C(=O)OC(C)C(=O)Nc3ccc(C(N)=O)cc3)cc2)n1 (centres undefined) | 35µM* | 6% | 12%[46.1 µM] | -30 | ? | /
COc1ccc(/C=C2\N=C(SC)N(c3ccccc3OC)C2=O)cc1 | ? | / | / | -96* | ? | -24%
C[Si](C)(C)C#Cc1ccccc1NC(=S)Nc1ccccc1 | / | / | / | / | / | -13%
CS(=O)(=O)c1nc(-c2ccccc2)cc(C(F)(F)F)n1 | 7.9µM* | ? | 6.3µM* | -98* | 10µM* | 6%
CC[C@H]1[C@@H]2C=C[C@@H]3[C@H]4C/C=C\C(=O)NCCC[C@@H]5NC(=O)C(=C5O)C(=O)CC[C@@H]4C[C@@H]3[C@H]2C[C@H]1C | / | / | / | / | / | 5%
O=C(CCN1C(=O)C2CC=CCC2C1=O)N1CCN(C2=NCCCC2)CC1 (centres undefined) | / | / | 21% | / | / | /
C[C@H]1[C@@H](NS(=O)(=O)c2ccc3ccccc3c2)CC[C@@]23CCCN2C(=O)CCC[C@@H]13 | / | / | / | -21 | / | /
COc1cccc(-c2cc(C(=O)NCCc3ccc(C)cc3)[nH]n2)c1 | 2% | -23%[46.1 µM] | / | -4 | / | /
CCOc1ccc(/C=C2\C(=O)c3ccccc3OC2c2ccccc2)cc1 (centres undefined) | 17% | ? | -9% | -99* | 3% | 2%
COc1cccc(C(=O)NC(C)c2nnc3n2CCN(CC=C(C)C)CC3)c1 (centres undefined) | -5% | / | / | / | / | /
Clc1cccc(N2Cc3cc(-c4ccccc4)ccc3-n3nncc3C2)c1 | ? | / | / | -108* | / | /
COC(=O)C1=C(c2ccc(F)cc2OCc2ccccc2)C[C@@H]2CC[C@H]1N2C(=O)NCc1ccc(C(F)(F)F)cc1 | 0% | / | / | ? | ? | /
Cc1ccc(-c2nc(N=Nc3ccc(O)cc3)n[nH]2)cc1 | 35% | ? | -6% | -100* | 9% | -10%

Assay outcomes: PubChem, National Center for Advancing Translational Sciences (NCATS)
